# SKKanGAS inh – blocks kanamycin growth of S. pyogenes SKKanGAS strain; BacTiter-Glo, 6 h; inhibition, % at 7.5 µM; hit rate 1.3% among 300,000;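 active = mean replicate score, as percent of positive control median, at least 50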;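 also: strain carries kanamycin resistance gene driven by streptokinase promoter and grows in 40 µg/ml kanamycin; loss of luminescence reflects streptokinase promoter inhibition or plain growth inhibition; 0% = median of DMSO wells and 100% = positive control at its reference dose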
# TIM10 inh – growth inhibitors of TIM10 yeast strain. S. cerevisiae TIM10 strain growth, BacTiter-Glo luminescence, 24 h. inhibition, % at 10 µM. hit rate 1.4% among 330,000. AID 463195;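 active = inhibition of 40% or more at the single tested concentration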;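 also: wild-type TIM10 isogenic control strain grown at permissive 25 °C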
# NALP3 yeast inh – NALP3 inhibition in yeast; Yeast reconstituted NLRP3/ASC/caspase-1, beta-gal luminescence, 24 h; AID 2825; hit rate 0.39% among 330,000; inhibition, % at 10 µM;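 active = inhibition of 50% or more; inactive = inhibition below 50%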;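 also: plate controls were induced DMSO wells for no effect and uninduced yeast grown without galactose for full effect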
# tim23-1 inh – tim23-1 yeast growth inhibition | S. cerevisiae tim23-1 growth, BacTiter-Glo luminescence, 24 h | inhibition, % at 20 µM | hit rate 1.3% among 330,000;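 active = growth inhibition of the mutant yeast at or above 50%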;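 also: temperature-sensitive mutant grown at 25 °C; plate controls were DMSO-treated mutant yeast for no effect and medium wells lacking yeast for full effect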
# tim10-1 inh – inhibits growth of tim10-1 mutant yeast | hit rate 2.2% among 330,000 | AID 463190 | inhibition, % at 20 µM | S. cerevisiae tim10-1 ts strain growth, BacTiter-Glo, 24 h;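 active = inhibition of at least 40%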;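 also: mutant grown at 25 °C; 0% = DMSO wells with yeast and 100% = wells holding no yeast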
# TIM10 conf – TIM10 yeast growth inhibition, confirmed. shares compounds with TIM10 inh. S. cerevisiae tim10 strain growth, BacTiter-Glo luminescence, 24 h. inhibition, % at 10 µM. hit rate 63% among 4,600;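 active = inhibition of yeast growth at or above a set limit in either of two replicates at 10 µM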;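 also: this counterscreen used the strain with wild-type TIM10; 0% = yeast with DMSO and 100% = medium wells lacking yeast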
# * marks the source's active call; other numbers are inactive results; x = not tested or not shown. Shown are actives, neighbours in structure and some others; about 4.6% of the full set was active somewhere.
SMILES,SKKanGAS inh,TIM10 inh,NALP3 yeast inh,tim23-1 inh,tim10-1 inh,TIM10 conf
Cc1cccc(-n2c(-c3csc(C(C)C)c3)n[nH]c2=S)c1,-8,42*,21,43,31,30
Cc1cccc(C)c1NC(=S)NC(=O)c1ccc(Br)o1,0,42*,-17,38,34,43*
O=C1CS/C(=C/C(=O)c2ccccc2)N1,-1,5,46,35,-25,x
Cc1cc(/C(N)=N/OC(=O)Nc2ccc(Cl)cc2)no1,-2,15,1,12,8,x
O=C(CSc1ccc(C(F)(F)F)cn1)Nc1ccccc1,-2,2,6,6,-11,x
O=C(Nc1nc(-c2cccs2)cs1)c1ccc([N+](=O)[O-])o1,x,63*,17,45,12,87*
O=C(CNC(=O)c1cn2ccccc2n1)Nc1ccc(F)c(F)c1,0,-3,22,-3,-14,x
CSc1ccccc1OCc1cc(C(=O)N2CCSCC2)no1,5,8,21,17,14,x
CCCSc1nnc(CNS(=O)(=O)c2ccc(C)cc2)n1C,-6,13,-3,12,13,x
Cc1ccc(N=Cc2c(O)n(-c3nccs3)c(=O)c3ccccc23)cc1,0,41*,6,-2,14,-8
O=C(COc1cccc(OC(F)F)c1)Nc1ccc(SC(F)F)cc1,0,50*,34,44,38,39*
[S-]c1nnc(-c2ccc(Br)cc2)n1-c1ccccc1.[Zn+2],-3,3,16,14,3,x
S=C(NCc1ccccc1)Nc1ccc(Cl)cc1,10,27,33,20,36,x
N#Cc1c(C(F)(F)F)cc(Cc2ccccc2)nc1SCC(=O)NCC(=O)O,0,12,9,6,11,x
CSCCC(NC(=O)COc1ccccc1)C(=O)N1CCN(c2ccccc2O)CC1 (centres undefined),-14,0,28,-5,-7,x
c1ccc2c(c1)NC1(CCCCCC1)n1c-2nc2ccccc21,0,42*,41,46,3,27
CCCOc1ccccc1OCC(=O)Nc1ccc(S(=O)(=O)N2CCCC2)cc1,-3,23,24,36,38,x
CCOC(=O)C1=C(C)NC2=C(C(=O)c3ccccc32)C1c1ccc([N+](=O)[O-])o1 (centres undefined),57*,49*,22,48,31,40*
COc1ccccc1/C(C)=N/Oc1cc(N)cc([N+](=O)[O-])c1,x,18,34,29,6,x
CCN(C(=O)c1cc2cc3ccc(C)cc3nc2o1)c1ccc(OC)cc1,8,44*,20,38,35,-9
O=c1c2ccccc2[nH]c2ccc(O)cc12,-10,-8,7,23,-49,x
O=C(NCCS(=O)(=O)N1CCC2(CC1)OCCO2)c1ccc(F)cc1,-9,-8,14,12,-6,x
CS(=O)(=O)c1cccc(C(=O)OCC(=O)NCc2cccs2)c1,x,72*,-3,3,5,-8
CCNC(=S)N/N=C/c1cn(Cc2ccc(F)cc2)c2ccccc12,22,43*,20,40,32,51*
C=CC[C@H](CC(=O)N[C@H](CO)Cc1ccccc1)C(=O)N[C@H](COC(=O)[C@H](CC=C)CC(=O)OC(C)(C)C)Cc1c[nH]c2ccccc12,x,-6,23,-1,-10,x
SMILES,SKKanGAS inh,TIM10 inh,NALP3 yeast inh,tim23-1 inh,tim10-1 inh,TIM10 conf
S=c1[nH]nc(-c2ccc(Br)o2)n1Cc1ccccc1,4,46*,-15,46,38,35*
O=C(COC(=O)COc1ccccc1[N+](=O)[O-])NC1CCCCC1,x,-2,-2,18,7,x
Cc1ccccc1OCC(=O)N(Cc1nc(-c2ccccc2)no1)C(C)C,1,16,-4,26,-21,x
Oc1ccccc1-c1nc2cnccn2c1Nc1ccc2c(c1)OCCO2,-4,29,-1,44,32,x
COCCNC(=S)N/N=C/c1c2ccccc2cc2ccccc12,19,41*,18,35,28,37*
COc1ccc(C(=O)/C=C/C(=O)N(Cc2ccc(F)cc2)C(C(=O)NC2CCCCC2)c2ccncc2)c(O)c1 (centres undefined),27,44*,13,38,32,0
CC(C)OC(=O)c1sc2nc(-c3ccccc3)ccc2c1N,-11,-1,25,19,34,x
CC(C)C(c1nnnn1Cc1ccco1)N1CCN(c2nc3ccccc3s2)CC1 (centres undefined),12,45*,8,21,28,-25
CCOc1ccc(N(CC(=O)NC2CCCCC2)C(=O)CCC(=O)Nc2nccs2)cc1,3,9,2,-3,-8,x
O=C(NCC1CCCO1)c1cc2ccccc2oc1=O (centres undefined),5,95*,-15,6,6,-6
COc1nnc(-c2ccc(N3CCOCC3)c(NC(=O)C3CCCCC3)c2)c2ccccc12,-8,41*,-6,33,35,25
O=C(CNC(=O)c1ccccc1)N/N=C/c1cc(Br)ccc1O,-4,8,4,-16,24,x
COc1cc(C2C(C#N)=C(N)Oc3cc4c(cc32)OCO4)cc(OC)c1OC (centres undefined),1,-19,18,-7,-3,x
N/C(=N\NC(=O)c1ccccc1)c1cc2ccccc2oc1=O,-11,48*,28,12,-4,17
CCOC(=O)C1CCN(S(=O)(=O)c2ccc3c(c2)CC(C)N3C(=O)C2CC2)CC1 (centres undefined),21,40*,13,36,2,49*
NC(=O)c1nsc(C(=O)N(c2ccccc2F)C(C(=O)NCc2ccccc2)c2ccc(O)cc2)c1N (centres undefined),6,96*,1,-4,-7,8
N=c1c(-c2nc3ccccc3[nH]2)cc(C(=O)c2ccco2)nn1-c1ccccc1,-21,3,23,-3,27,x
O=C(c1c(O)c2ccccc2oc1=O)C1CCCCC1,15,-39,-16,-14,-10,x
CCCCOC(=O)n1c(=S)oc2cc(Cl)ccc21,-1,74*,17,-155,-54,-39
COc1cccc(C2CC(=O)Nc3cc4c(cc32)CCC4)c1 (centres undefined),-1,19,24,40,3,x
Cc1ccc(-c2csc(N(CC3CCCO3)C(=O)c3ccco3)n2)cc1 (centres undefined),-3,43*,14,5,27,42*
Cc1cccc(/C=C2\CCC(=C3SCCCS3)C2=O)c1,14,44*,36,49,34,66*
Cc1ccc(S(=O)(=O)N2CCCCC2)cc1NC(=O)COC(=O)c1ccc(=O)[nH]c1,x,0,3,1,-4,x
COc1ccc(CCNC(=S)NC(=O)c2ccccc2)cc1C,7,45*,16,31,23,50*
C(=C\c1ccccn1)/c1ccccn1,-3,-7,4,10,4,x
O=C(Nc1ccc(-c2cn3ccsc3n2)cc1)C1CC1,4,57*,8,9,17,26
